Compound activity: PubChem, Broad Institute
A selection: hits, their analogues and other compounds. The true share with any hit is near 3.4%.
PAX8 reporter = inhibitors of PAX8 transcriptional activity in RMG-I cells | RMG-I TPO-luciferase reporter, SteadyGlo, 24 h | inhibition, % at 12.6 µM | actives 1.2% (n = 360,000);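 active = mean replicate inhibition at least 60% with every replicate also reaching 60%; inconclusive = only one of the two criteria is met; inactive = mean below 60% and not all replicates reaching 60%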;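 note: luciferase light reporting Pax8 driven TPO promoter activity; plate controls were median of neutral control wells for no effect and mitoxantrone controls for full effect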
PGC1a acetyl inh = lowers PGC1a acetylation signal in U2OS cells; AlphaScreen anti-acetyl-lysine; with virally co-expressed GCN5 acetyltransferase; inhibition, % at 15.6 µM; actives 0.17% (n = 350,000); AID 651687;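 active = every replicate shows inhibition of at least 40%; inconclusive = mean inhibition at least 40% but some replicate below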;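 note: 0% = neutral control wells and 100% = positive control wells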
SIRT5 block = inhibitors of human sirtuin-5 desuccinylase | inhibition, % at 15 µM | Q9NXA8 | AID 652115 | actives 1.1% (n = 330,000) | Purified SirT5, succinyl-peptide AMC, trypsin-coupled fluorescence; in the data active = inhibition above about 15%; inconclusive = no clear call, values can overlap the other calls
Target sequence (Q9NXA8 whole entry, looked up): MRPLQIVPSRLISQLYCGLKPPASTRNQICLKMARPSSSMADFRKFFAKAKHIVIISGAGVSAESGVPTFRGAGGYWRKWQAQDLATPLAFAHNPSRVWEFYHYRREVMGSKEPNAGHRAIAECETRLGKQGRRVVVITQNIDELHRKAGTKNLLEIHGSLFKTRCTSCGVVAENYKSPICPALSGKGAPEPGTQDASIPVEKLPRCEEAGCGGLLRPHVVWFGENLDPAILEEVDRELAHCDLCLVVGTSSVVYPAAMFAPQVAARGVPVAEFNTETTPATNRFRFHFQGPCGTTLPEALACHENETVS
EWS-Fli block = EWS/Fli transcriptional activity inhibition; inhibition, % at 12.6 µM; actives 0.67% (n = 350,000); A673 NR0B1-luciferase reporter, viability-normalised; AID 651661;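 active = mean inhibition of at least 50% after viability correction, with every replicate also passing that limit; inconclusive = mean reaches 50% but only one of two replicates passes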;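 note: firefly luciferase signal divided by Alamar Blue viability fluorescence both relative to DMSO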
LGR2 antag = Drosophila LGR2 receptor signaling inhibition. inhibition, % at 9.99 µM. AID 720647. HEK293 LGR2, CRE-luciferase, bursicon-stimulated, 4 h. actives 0.35% (n = 380,000);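 active = drop in luminescence signal, shown as inhibition above about 50% in the replicate tests, limit read from the data, passing the limit was not always enough; inconclusive = probably only some replicates passing the limit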;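 note: agonist challenge used bursicon conditioned medium at about half maximal strength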
Ecoli rRNA inh = selective bacterial rRNA inhibition in E. coli | actives 1.6% (n = 350,000) | AID 720706 | E. coli WT GFP vs humanized-ribosome RFP mutants, fluorescence, 24 h; stronger effect = lower value; DMSO median 0, no signal -100 | GFP signal change (wild-type ribosome), % (test concentration not listed);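 active = significant combined selectivity score with lowered wild-type GFP, culture density cut under 30%, mutant RFP and density less affected; inactive = any of these conditions unmet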
AID977621 = wild-type E. coli growth inhibition versus H69 humanized strain – H69 mutant RFP, wild-type GFP, cherry-pick, dose response; activity change, negative = inhibition at 50 µM; 1,900 tested, under 10 active; fluorescence, 24 h; AID 977621; shares compounds with Ecoli rRNA inh;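 active = Wild-type ribosome reporter drop at least double the humanized mutant ribosome reporter drop, growth loss under a set limit; inconclusive = no clear call, values can overlap the other calls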;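 note: wild-type GFP and H69 mutant RFP strains grown together 50/50 in each well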
AID977628 = E. coli growth inhibition, wild-type GFP versus h24 humanized RFP strain, dose response, h24 mutant RFP vs wild-type GFP, cherry-pick; shares compounds with Ecoli rRNA inh; E. coli WT GFP strain growth, fluorescence, 24 h; activity change, negative = inhibition at 50 µM; 1,900 tested, under 10 active;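 active = compound lowering the normal-ribosome reporter at least twice as much as the humanized-ribosome reporter, growth loss under a set limit; inconclusive = no clear call, values can overlap the other calls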;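 note: wild-type GFP and h24 humanized RFP strains co-cultured 1 to 1 per well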
* marks the source's active call; other numbers are inactive results; u = inconclusive; x = no result given.

SMILES	PAX8 reporter	PGC1a acetyl inh	SIRT5 block	EWS-Fli block	LGR2 antag	Ecoli rRNA inh	AID977621	AID977628
CCOc1ccc(CCNC(=O)CN2C(=O)CCSc3ccccc32)cc1	-3	-4	-3	1	-16	-20*	x	u
CC(=O)Nc1ccc(S(=O)(=O)Nc2ccc(C)c([N+](=O)[O-])c2)cc1	5	x	1	11	-5	-26*	x	u
COc1ccc(C(=O)COC(=O)CCS(=O)(=O)c2ccc(C)cc2)c(OC)c1	4	x	0	0	-5	-2	x	x
Cc1nc(SCC(=O)Nc2ccc3c(c2)OCCO3)nc(C)c1C	-12	-6	-4	1	-3	-18*	-16	x
CCCN1CCN(C(=O)c2ccc(Sc3ccc(C)cc3)c(NC(C)=O)c2)CC1	x	-6	3	11	-1	-13*	-22	-3.8
C[C@@H]1CN([C@@H](C)CO)C(=O)c2cc(NC(=O)CCC(F)(F)F)ccc2O[C@@H]1CN(C)S(=O)(=O)c1ccc(F)cc1	15	1	14	-4	-4	-2	x	x
CC(C)Oc1nc(-c2ccccc2Cl)nc2ccccc12	9	x	1	7	2	-18*	x	-11
CCOC(=O)c1c(C)[nH]c(C)c1S(=O)(=O)NCC1CCN(Cc2ccccc2F)CC1	9	4	3	x	-15	5	x	x
CC(C)NC(=O)NCC[C@H]1CC[C@H](NS(=O)(=O)c2ccccc2)[C@H](CO)O1	x	-10	0	0	9	2	x	x
O=C(NN=Cc1cccc2ccccc12)C1CC1	-38	-7	0	-38	-23	-16	x	x
CN1C(=O)c2cc(NC(=O)C3CCCC3)ccc2OC[C@H]2O[C@H](CC(=O)NCC(F)(F)F)CC[C@H]21	9	0	x	-14	-2	1	x	x
Cc1cc(/C=N/Nc2ccc([N+](=O)[O-])cn2)c(C)n1-c1ccccc1	x	-2	x	x	x	x	x	x
O=C(Nc1ccc2c(c1)OCCO2)C1C(c2ccccc2)=Nc2ccccc2N1C(=O)c1cccnc1 (centres undefined)	-76	x	x	-71	-125	-8.2*	-8.7	u
COc1cc2ccccc2cc1C(=O)NC1CCCCC1	-141	3	0	-86	-58	-28*	-16	-9.7
Cc1ccc(N2C(=O)NC(NS(=O)(=O)c3ccccc3)(C(F)(F)F)C2=O)cc1C (centres undefined)	-11	4	-2	-3	5	-17*	-11	x
CN(C)C(CNC(=O)c1ccc([N+](=O)[O-])cc1Cl)c1ccco1 (centres undefined)	-42	x	1	-39	-8	1	x	x
O=[N+]([O-])c1ccccc1CN1CCN(S(=O)(=O)c2ccccc2)CC1	-6	-5	-1	9	0	-25*	u	u
O=C(CN1C(=O)C2CCCCC2C1=O)Nc1cccc([N+](=O)[O-])c1 (centres undefined)	-5	4	-1	-7	-4	1	x	x
C[C@@H]1CCCCO[C@H](CN(C)C(=O)Nc2ccccc2)[C@@H](C)CN([C@H](C)CO)C(=O)c2cc(NS(C)(=O)=O)ccc2O1	-11	-9	3	-7	x	3	x	x
C[C@@H]1CCCCO[C@H](CN(C)Cc2ccc(C(F)(F)F)cc2)[C@H](C)CN([C@@H](C)CO)C(=O)c2cc(NS(=O)(=O)c3ccccc3)ccc2O1	39	21	5	6	27	0	x	x
CN(C)CCCn1c(=O)n(Cc2ccco2)c(=O)c2c3c(sc21)CCCCC3	24	-5	-3	13	21	-26*	-20	u
CN(C)C(=O)C1C2NC(=S)N(c3cccc(Cl)c3)C1(C)Oc1ccc(Cl)cc12 (centres undefined)	-6	-9	-2	4	-6	-22*	-2.2	x
Clc1ccccc1C1CC(c2ccccc2)=Nc2ccccc2N1 (centres undefined)	-66	0	-1	-14	-35	-20*	x	u
